# High-throughput results: PubChem, National Center for Advancing Translational Sciences (NCATS)
# An excerpt weighted towards active compounds, which were near 9.5% of everything screened.
# RE007 growth inh: qHTS Assay for Inhibitors of the HIV-1 protein Vpr; S. pombe RE007 Vpr strain, BacTiter-Glo ATP luminescence, 24 h; AID 651644, 2012; Potency, µM (highest dose often 92.2 µM), for the others: at the highest dose activity change, negative = less growth, most hits filed as inhibitors; 0.21% of 360,000 active; active = well fitted falling curve with a large enough effect; inconclusive = small, poorly fitted or top-dose-only effect; inactive = no such curve, though single readings can be large or run the other way; also: % is scaled to controls: 0 for no effect and ±100 for the full control effect; nearly all actives have a fitted effect of over 50% in size
#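 Fission yeast RE007 carrying one integrated HIV-1 vpr copy, seeded at OD 0.01 in PMG+AL medium with 23 nL pinned compound. Grown 24 h at 30 degrees; viability read by BacTiter-Glo luminescence after 5 min.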
# NS1 inh: qHTS Assay for Inhibitors of Influenza NS1 Protein Function | 0.4% of 270,000 active | Potency, µM (titrated, usually from 46.1 µM), for the others: at the top dose activity, positive = more growth | AID 2326, 2010; calls by dose curve; also: actives are rising curves; nearly all actives have a fitted effect of over 50% in size
#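 Compounds were scored for reversing the slow growth caused by influenza A NS1 in S. cerevisiae, measured by optical density at 600 nm. Assay medium contained 2% galactose at pH 6.0; NS1-free yeast of the same strain were the positive control.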
# Pf growth 48h: Primary qHTS for delayed death inhibitors of the malarial parasite plastid, 48 hour incubation | P. falciparum luciferase growth in erythrocytes, 48 h | Potency, µM (top dose mostly 28.7 µM), for the others: top-dose activity change, negative = inhibition, most hits filed as inhibitors | 5.9% of 310,000 active | AID 504832, 2011; also: % is scaled to controls: 0 for no effect and ±100 for the full control effect
#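 Compounds are pin-transferred into medium, infected erythrocytes (2% hematocrit, 0.1% parasitemia final) are added, and plates sit one parasite generation at 37 C in 5% CO2. Detection reagent is then added and luminescence measured.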
# Pf growth 96h: Primary qHTS for delayed death inhibitors of the malarial parasite plastid, 96 hour incubation; Potency, µM (top dose mostly 28.7 µM), for inactives: at the top dose activity change, negative = inhibition, actives largely listed as inhibitors; AID 504834, 2011; P. falciparum luciferase reporter growth, 96 h; 6.9% of 320,000 active; also: % is scaled to controls: 0 for no effect and ±100 for the full control effect
#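 Cell-based qHTS: luciferase-tagged P. falciparum in erythrocytes (2% hematocrit, 0.05% parasitemia final) incubated with compounds for 96 hours, 37 C, 5% CO2; luciferase detection reagent then added and luminescence measured.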
# SARS PLpro yeast: qHTS of Yeast-based Assay for SARS-CoV PLP; S. cerevisiae expressing SARS-CoV PLpro, growth rescue; Potency, µM (titrated, usually from 32.9 µM), without a hit: at the highest dose activity, positive = growth rescue, most hits filed as activators; 0.19% of 330,000 active; AID 485353, 2010; calls by dose curve; also: 0% is about no effect; nearly all actives have a fitted effect of over 55% in size
# Numbers without * were called inactive; ? = inconclusive; · = no result given; [ ] = another dose, or the depositor's remark. Unless noted, calls follow the shape of the dose curve; as a rule, active = well fitted inhibition curve with a large enough effect; inconclusive = small, poorly fitted or top-dose-only effect, or another doubt; inactive = no such curve, though single readings can be large or run the other way. Potency is read from the fitted curve at half-maximal effect.
SMILES,RE007 growth inh,NS1 inh,Pf growth 48h,Pf growth 96h,SARS PLpro yeast
COCCN(C(=S)Nc1ccc(C(C)C)cc1)C(C)c1cccs1 (stereo unspecified),21%,·,?,-10%,0%
CCCCN(C)C(=O)c1cccc(OC2CCN(CC(C)(C)C)CC2)c1,3%,24%,?,13µM*,5%
CN(CC(=O)NCC(=O)Nc1ccc(F)c(F)c1F)C1CCS(=O)(=O)C1 (stereo unspecified),-8%,·,-27%,14%,-5%
CCCc1cc(=O)oc2c(C)c(OC(C)C(=O)NCc3ccccn3)ccc12 (stereo unspecified),5%,4%,-3%,-3%,3%
CN(C)CCCNc1cc(O)c2ncccc2c1,·,·,4.1µM*,4.7µM*,5%
COc1ccc(-c2cn(-c3ccccc3)c3[n+]2CCS3)cc1,-12%,-1%,0.93µM*,0.1µM*,-14%
CCN(CC(=O)NCc1cccs1)C(=O)c1ccc(N(C)S(=O)(=O)c2ccc(C)cc2)cc1,10%,·,·,·,·
COc1ccc(NC2CCCN(C(=O)CCCn3cncn3)C2)cc1OC (stereo unspecified),7%,-2%,-4%,2.6µM*,-2%
Cc1ccc(-c2nc3ccccc3[nH]2)s1,20µM*,-89%,-3%,11%,-28%
COc1ccccc1OCC(=O)Nc1cc(Cl)ccc1Oc1ccccc1,-7%,-2%,-76%,31%,0%
CC1Cn2c(nnc2-c2cccc(Cl)c2)S1 (stereo unspecified),19%,-16%,7%,?,7%
Cc1nc2cc(F)ccc2n1C1CCN(C(=O)c2c(F)cccc2F)CC1,-5%,·,1.5µM*,-10%,-1%
O=C(Nc1cc(Cl)ccc1N1CCOCC1)c1cccnc1,0%,-1%,-12%,78%,1%
Cn1cc(Br)c(C(=O)N/N=C/c2cc3c(cc2Cl)OCO3)n1,-2%,-1%,72%,99%,-11%
CCc1ccc(N(C(=O)c2snc(C(N)=O)c2N)C(C(=O)NC2CCCC2)c2ccco2)cc1 (stereo unspecified),8%,-1%,?,6%,0%
COc1cc2c(cc1OC)CN(CC(=O)NC(=O)NCc1ccccc1)CC2,-16%,3%,9.3µM*,?,5%
COc1cc(OC)c2c(-c3ccccc3)cc(=O)oc2c1C(CCN1CCCCC1)c1ccc(N(C)C)cc1 (stereo unspecified),-10%,-43%,10µM*,?,1%
COc1ccccc1C(=O)NC(=O)COC(=O)c1cnc(C)cn1,-15%,·,2%,40%,-2%
O=C(Nc1cccc(-c2nn[nH]n2)c1)c1cccs1,-2%,-5%,28%,?,-2%
O=C1N=C(N2CCCC2)S/C1=C\C=C\c1ccccc1,4%,0%,8%,0%,0%
O=C(CCc1nc2ccccc2c(=O)[nH]1)Nc1cc(Cl)ccc1N1CCCCC1,-17%,·,10µM*,?,2%[6.58 µM]
COc1cc(N=Nc2ccc(C)cc2S(N)(=O)=O)c(C)cc1N,6%,·,·,·,·
CCCOc1ccccc1NC(=O)CC1Nc2ccccc2NC1=O (stereo unspecified),5%,-33%,9.3µM*,27%,4%
CCOC(=O)c1c(NC(=O)COc2ccccc2)sc2c1CC(C)(C)NC2(C)C,2%,·,?,-33%[5.75 µM],0%
CC(C)Cn1c(N)c(C(=O)NCC2CCCO2)c2nc3ccccc3nc21 (stereo unspecified),19%,-56%,?,?,-3%
SMILES,RE007 growth inh,NS1 inh,Pf growth 48h,Pf growth 96h,SARS PLpro yeast
Cc1ccc(C(=O)C[n+]2cc(Br)cc(Br)c2)cc1[N+](=O)[O-],-18%,?,9.3µM*,?,-6%
CCCCn1c(N)c(N(CC(C)C)C(=O)c2cc(-c3ccc(OC)c(OC)c3)nc3ccccc23)c(=O)[nH]c1=O,-9%,·,1.3µM*,?,-1%
Cc1cccc(CN(C)C)c1OC(=O)N(C)C,-8%,6%,19%,5.9µM*,-1%
Clc1ccc(CN=C(Nc2ccccc2)NC2CCCCC2)cc1,-10%,3%,9.3µM*,9.3µM*,1%
CCC(O)CNc1nc(-n2nc(C)cc2C)nc2sc3c(c12)CCCC3 (stereo unspecified),·,-10%,·,·,1%
Cc1ccc(-n2nc3ccc(NC(=S)NC(=O)/C=C/c4ccco4)cc3n2)cc1,-1%,14%,64%,1.9µM*,8%
CN(C)NC(=O)c1ccc([N+](=O)[O-])s1,-6%,1%,10µM*,12µM*,-1%
Cc1cc2oc(=O)cc(CN3CCCCC3C)c2cc1Cl (stereo unspecified),-5%,2%,?,-13%,0%
OC(CNCC(c1ccc(Cl)cc1Cl)c1c[nH]c2ccccc12)c1ccccc1 (stereo unspecified),-26%,·,?,?,-1%
Cc1cc(C)cc(OCC(O)CN2CCC(CN3C(=O)c4cccc5cccc(c45)C3=O)CC2)c1 (stereo unspecified),3%,20%,10%,30%,8%
Oc1ccc(Nc2nc(NCC3CCCO3)c3ccccc3n2)cc1 (stereo unspecified),-13%,-13%,1.7µM*,17%,-6%
CC(OC(=O)/C=C/c1cccs1)C(=O)Nc1ccc(C(N)=O)cc1 (stereo unspecified),2%,·,-8%,-2%,-3%
NC1=NC(=O)/C(=C/c2cn(Cc3ccccc3)c3ccccc23)S1,1%,?,2.1µM*,?,7%
COc1cccc(N2CCN(c3ccc4nnc(CCC(=O)Nc5ncccc5C)n4n3)CC2)c1,-8%,9%,?,29%,0%
O=C(COc1ccc([N+](=O)[O-])cc1)NNC(=O)Nc1cccc(F)c1,7%,-71%,-28%,3%,-7%
O=C(CSc1ccc2nnc(-c3cccc(F)c3)n2n1)NCc1ccco1,-3%,-2%,?,6.6µM*,-1%
CCC1CCC(C(=O)NC(C(=O)NCCN2CCOCC2)C(C)C)CC1 (stereo unspecified),1%,-8%,3%,?,16%
Cc1nn2c(NCc3ccccn3)c3c(nc2c1-c1ccccc1)CCC3,-19%,-122%,?,4.7µM*,-4%
Cn1c(=O)n(C)c2cc(/C=N/n3cnnc3)ccc21,-5%,-3%,23%,5.9µM*,11%
CC(C)Cc1nc(N2CCCCC2)c(C#N)c2c1CCC2,8%,-6%,40%,10µM*,-2%
Fc1ccc2cnc(CCO[C@H]3CCCCO3)cc2c1,10%,·,·,·,5%
Cn1c(SC(C(=O)Nc2ccc(F)cc2)c2ccccc2)nc2ccccc21 (stereo unspecified),1%,-10%,?,?,0%
C[C@@H]1CN([C@@H](C)CO)C(=O)c2cc(Br)cnc2O[C@H]1CN(C)C(=O)Nc1ccc(F)cc1,2%,·,·,·,·
COc1ccccc1CN(Cc1nc2ccccc2c(=O)[nH]1)S(=O)(=O)c1ccc(C)cc1,10%,1%,5.9µM*,·,-8%
Cc1ccc(N(C)S(=O)(=O)c2cccc(C(=O)NCC(c3cccs3)N3CCOCC3)c2)cc1 (stereo unspecified),-3%,·,12µM*,?,-7%
